Results on 58 molecules are retold here after PubChem BioAssay AID1022 (Emory University Molecular Libraries Screening Center, 2008).

Screen size: about 220,000 compounds; about 3,300 (1.5%) were called active. The entries come from a sample that favours actives as a whole. A number with no mark means an inactive call.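 Rule for the calls: active = compounds that cut the protein-peptide binding signal by more than 50% relative to plate controls in a single-dose test; inactive = the rest.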

The test deals with Induced myeloid leukemia cell differentiation protein Mcl-1 (Homo sapiens) (UniProt Q07820). The test can be described thus: Mcl-1/Noxa binding inhibitors, primary screen, biochemical, TR-FRET, 1536-well (AID 1022).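 Note: His-tagged Mcl-1 with rhodamine Noxa BH3 peptide and terbium anti-His antibody; 0% = Mcl-1 plus Noxa peptide wells and 100% = peptide-only wells.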 The note with it: TR-FRET Mcl-1/Noxa peptide binding, 2 h; at 21.7 µM; hits give high values. (In general: TR-FRET usually uses a lanthanide donor and a delayed reading to cut background.)
Chain of Induced myeloid leukemia cell differentiation protein Mcl-1 (Homo sapiens) (Q07820 whole entry, looked up): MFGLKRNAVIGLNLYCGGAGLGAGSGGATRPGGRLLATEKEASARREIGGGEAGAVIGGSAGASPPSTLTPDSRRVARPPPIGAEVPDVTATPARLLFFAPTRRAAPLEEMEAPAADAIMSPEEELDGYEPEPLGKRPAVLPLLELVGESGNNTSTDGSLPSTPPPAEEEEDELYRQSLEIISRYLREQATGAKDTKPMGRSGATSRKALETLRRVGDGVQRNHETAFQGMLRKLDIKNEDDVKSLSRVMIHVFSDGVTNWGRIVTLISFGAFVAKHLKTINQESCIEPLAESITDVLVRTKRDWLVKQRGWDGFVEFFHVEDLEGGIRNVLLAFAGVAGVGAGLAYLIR
As usually defined, the inhibition is the relative decrease from the control value, in per cent. Regarding `O=C(Nc1ccc(-c2csc(Nc3cccc(C(F)(F)F)c3)n2)cc1)c1cccc(C(F)(F)F)c1`, the inhibition was 16.6%.
The value for `COc1cccc2c(O)cc(=O)n(C)c12` was -20.5%; that for `CCn1c(=O)c2cc(C(=O)Nc3cccc(C(C)=O)c3)sc2c2ccccc21` was -88.5%; that for `NC(=S)Nc1c(Cl)cccc1Cl` was -2.54%.
For `Cn1nc(C(F)(F)F)cc1-c1ccc(/C=C(\C#N)C(=O)c2cccc(C(F)(F)F)c2)s1`, the inhibition is 8.47%.
In the case of `C=CCNC(=O)CSc1nc2scc(-c3ccco3)c2c(=O)n1CC=C`, the inhibition is 8.55%.
Take `Cc1nc(CNS(=O)(=O)c2cc([N+](=O)[O-])ccc2C)cs1`: the inhibition was -0.49%.
Take `Cc1ccccc1N1CCN(Cc2nc(Cc3ccccc3F)no2)CC1`: the inhibition is 9.66%.
Consider `COc1ccc(N2C(=O)c3ccccc3NC2c2ccc(OC)c(CN3CCOCC3)c2)cc1` (stereo not drawn), for which the inhibition was 7.79%.
The value for `Cn1nccc1NC(=O)CC(CC(=O)O)c1ccccc1` (stereo not drawn) was -13%.
On to `Cc1ccc(S(=O)(=O)N(C)C)cc1NC(=O)c1n[nH]c(=O)c2ccccc12`, for which the inhibition was -4.07%.
For the molecule `Nc1nc(SCc2ccccc2Cl)n[nH]1`, the inhibition was -21.7%.
As for `COc1ccc(NC(=O)Nc2ccc3nsnc3c2)cc1`, the inhibition is 20.7%.
Take `Nc1ccc(-c2nnc(-c3ccc(-c4ccccc4)cc3)o2)cc1`: the inhibition is 65.7% (active).
Take `CCN(CC)C(=O)CSc1nc2ccccc2o1`: the inhibition is 7.79%.
Regarding `C=CCn1c(CSc2nc3ccccc3s2)nnc1SCC(=O)NCc1ccco1`, the inhibition was 51.2% (active).
Regarding `CCOC(=O)c1c(CC(C)C)csc1/N=C/C1=C(O)CCCC1=O`, the inhibition is -5.98%.
Take `COc1cccc(C2Nc3cccc4cccc(c34)N2)c1`: the inhibition was 34.5%.
The value for `CC(CO)(CO)NC(=O)c1ccc(=O)[nH]n1` was 4.69%; that for `COc1cc(OC)c(C(=O)Nc2ccc(N(C)C)cc2)cc1OC` was 51.8% (active).
Take `CCc1ccc(NC(=O)N[C@H](C(=O)O)C(C)CC)cc1` (stereo partly drawn): the inhibition was 16.4%.
With `O=C(NCc1cccnc1)Nc1cccc(NC(=O)NCc2cccnc2)c1F`, the inhibition is -1.36%.
Consider `C/C(=N\NC(=O)c1cccnc1)c1ccc(-c2ccccc2)cc1`, for which the inhibition is 2.98%.
For `O=C(Cn1nnc(N2CCCCC2)n1)c1ccc(Cl)c(Cl)c1` the value was 13.1%.
Consider `O=C(Nc1cccc(C(F)(F)F)c1)c1cnccn1`, for which the inhibition was 3.57%.
For `Cc1c(NC(=O)c2cc(-c3ccc(Cl)s3)nc3ccccc23)c(=O)n(-c2ccccc2)n1C` the value was -5.37%; for `NC(=O)c1c(Nc2nc3c(F)cccc3s2)sc2c1CCCC2`, 94.4% (active); for `Cc1cc(C(=O)NNS(=O)(=O)c2ccccc2C(F)(F)F)nn1C(C)(C)C`, -0.45%.
In the case of `CCS(=O)(=O)C1=NSC2=NC(=O)/C(=C\c3cc(C)n(-c4cccc(OC)c4)c3C)C(=N)N21`, the inhibition is 37.6%.
On to `COc1cc(/C=C(\C#N)C(=O)Nc2ccc3ccccc3c2)c([N+](=O)[O-])cc1OC`, for which the inhibition was 50.2%.
With `CCOC(=O)Cn1c(N)c(C(=O)OC)sc1=S`, the inhibition is 5.93%.
Regarding `C/C=C\C=C\C(=O)N1CC2(CC(c3cccc(NC(=O)/C(C)=C\C)c3)=NO2)C[C@H]1C(N)=O` (stereo partly drawn), the inhibition is -3.38%.
As to `O=c1cc(CO)oc(C(Nc2cccc([N+](=O)[O-])c2)c2ccccn2)c1O` (stereo not drawn), the inhibition was 70.7% (active).
For the molecule `C=CCn1c2ccccc2c2nnc(SC(CC)C(=O)Nc3nc(C)c(C(=O)OCC)s3)nc21` (stereo not drawn), the inhibition was 11.2%.
As to `CCCCN(CC)CCCNC(=O)c1ccc(CSc2nc3ccncc3[nH]2)cc1`, the inhibition was 63% (active).
As to `O=[N+]([O-])c1cc(Br)c(O)c(/C=N/Nc2nc3ccccc3s2)c1`, the inhibition was 79.4% (active).
The value for `Cc1cc(=O)[nH]c2nnnn12` was 0.51%; that for `O=C1N(c2ccccc2)C(=Nc2ccccc2)SC12CC2` was 1.01%; that for `Cc1cc(C)c(C2C3=C(Nc4c2c(C)nn4-c2ccccn2)c2ccccc2C3=O)c(C)c1` (stereo not drawn) was 12.5%.
Regarding `O=C(CSc1nnc(-c2ccco2)n1CC1CCCO1)c1ccccc1` (stereo not drawn), the inhibition was 5.57%.
The value for `Cc1ccc(/C=C/C(=O)Nc2cc(S(=O)(=O)N3CCCCCC3)ccc2OCC(F)(F)F)o1` was 22.8%.
The value for `Cc1ccc(Nc2nnc(SCC(=O)c3cc4ccccc4o3)s2)cc1C` was 24.3%; that for `Cc1ccc(N2C(=O)CC(Sc3ncn[nH]3)C2=O)cc1` (stereo not drawn) was -10.1%; that for `Fc1ccccc1OCCSc1nc2ccccc2o1` was 60.4% (active).
For `COc1ccccc1-n1c(SCC(=O)O)nc2sc3c(c2c1=O)CCC3`, the inhibition was 12.5%.
`O=c1cc(CO)oc(C(Nc2cccc(C(F)(F)F)c2)c2ccccn2)c1O` (stereo not drawn): the inhibition is 70% (active).
The value for `CN(C)S(=O)(=O)c1ccc(C(=O)NCC(C)(C)N2CCOCC2)cc1` was 7.92%; that for `CC(=O)Nc1ccc(C(=O)/C=C/c2ccc[nH]2)cc1` was 15.7%.
Regarding `Cc1cc(C(=O)Nc2ccccc2N2CCOCC2)c2ccccc2n1`, the inhibition is -3.21%.
Take `O=c1[nH]c2ccccc2n2c(-c3ccccc3)nnc12`: the inhibition is 101% (active).
Regarding `CN(C)c1ccc(C(CNC(=O)c2ccc(F)cc2)c2c[nH]c3ccccc23)cc1` (stereo not drawn), the inhibition was 75.8% (active).
As to `O=C(NCc1ccc(F)cc1)C1CCC(CNc2c(N3CCOCC3)c(=O)c2=O)CC1` (stereo not drawn), the inhibition was -8.83%.
Take `CC(C)(C)c1cc(NC(=O)NN2CCOCC2)nn1-c1c(Cl)cc(Cl)cc1Cl`: the inhibition was 2.67%.
Regarding `OC(c1ccccc1)C(CN1CCOCC1)c1ccccc1` (stereo not drawn), the inhibition was 6.74%.
For `CC/C=C/C(=O)N1CC2(CC(c3cccc(NC(=O)CC)c3)=NO2)C[C@H]1C(N)=O` (stereo partly drawn) the value was -7.66%; for `COc1ccccc1C1=Nc2cccc3cccc(c23)N1`, 75.8% (active).
For the molecule `Cc1ccc(NC(=O)COC(=O)CCc2nc3ccccc3n2-c2ccccc2)c(C)c1`, the inhibition is 4.37%.
On to `N#C/C(=C\N1CCOCC1)S(=O)(=O)c1ccc(Cl)cc1`, for which the inhibition was -9.31%.
